INS promoter inh = inhibitors of insulin promoter-driven GFP, primary screen, imaging, TRM-6 cells (human fetal islet line), eGFP reporter, cell count; reporter expression induced with tamoxifen; inhibition, % at 2 µM; actives 0.9% (n = 130,000); AID 1273, 2008;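 active = inhibition above the mean plus 3 SD, with well images judged a real hit on visual review, cut at about 60% in these data, passing the limit was not always enough; inconclusive = inhibition over the cutoff but images rejected on review; inactive = inhibition not above the cutoff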
WT yeast gro inh = growth inhibition of WT strain, primary screen, mitochondrial fusion inhibitor project, WT and mutant strains, chemical genetic. inhibition, % at 10 µM. mitochondrial fusion phenotypic screen. actives 2.1% (n = 190,000); in the data active = inhibition above about 58%; tested in S. cerevisiae
ROMK mod = ROMK potassium channel modulators, primary screen, cell-based, thallium flux, MLSMR library; actives 2% (n = 130,000); Tet-inducible ROMK, thallium flux fluorescence; actives lie on both sides; B-score at 10 µM; ATP-sensitive inward rectifier potassium channel 1 (Homo sapiens), P48048;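 active = signal ratio slope over the read window, or its plate-corrected B-score, at least 3 SD from the plate mean, either direction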;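 note: B-score of the F/F0 ratio slope over 7 to 12 s after thallium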
Target sequence (P48048 whole entry, looked up): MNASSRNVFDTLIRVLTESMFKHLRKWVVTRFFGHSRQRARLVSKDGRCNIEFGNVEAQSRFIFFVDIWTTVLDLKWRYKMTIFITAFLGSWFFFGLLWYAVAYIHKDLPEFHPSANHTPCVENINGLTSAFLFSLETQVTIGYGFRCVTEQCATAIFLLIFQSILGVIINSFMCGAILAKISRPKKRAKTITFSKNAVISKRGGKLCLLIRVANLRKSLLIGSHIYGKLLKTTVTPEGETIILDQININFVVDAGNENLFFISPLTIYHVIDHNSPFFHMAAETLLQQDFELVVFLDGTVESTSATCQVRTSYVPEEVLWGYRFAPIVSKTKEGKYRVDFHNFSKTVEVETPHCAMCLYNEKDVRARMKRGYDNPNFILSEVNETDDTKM
L major viab = Leishmania major promastigote growth inhibition, primary screen. AID 1063, 2008. inhibition, % at 10 µM. Leishmania major promastigotes, resazurin fluorescence viability. actives 9% (n = 200,000); in the data active = inhibition above about 50%;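 note: promastigotes grown with compound for 44 hours at 28 °C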
Ins promoter up = insulin promoter activators in MIN6 cells, imaging, high-content screening, mouse beta cells; MIN6 insulin promoter-GFP reporter; stronger effect = higher value; z-score at 5 µM; actives 0.3% (n = 190,000); AID 1625, 2009;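 active = z-score above 3 at 5 µM with at least 500 cells counted in the well; inconclusive = wells under 500 cells, flagged as cytotoxic or low count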
Cl transport mod = KCC2 cotransporter modulators, thallium flux, primary screen, cell-based, HEK293 KCC2, FluoZin-2 fluorescence, MLSMR. KCC2 cells, thallium flux FluoZin-2 fluorescence. B-score of Tl+ flux slope (higher = more flux/activation; lower = inhibition) at 10 µM. actives 2.2% (n = 190,000). AID 1456, 2008;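 active = thallium flux slope and its plate-corrected score both differing from the plate sample mean at a set confidence after two filtering rounds, in either direction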;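 note: slope of fluorescence scaled to starting intensity during 10 to 20 s after thallium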
The depositor's hits bear a star; ? = inconclusive; nt = not tested or not shown. Sampled rows, rich in hits. Any-hit rate of the full collection: about 12%.

SMILES	INS promoter inh	WT yeast gro inh	ROMK mod	L major viab	Ins promoter up	Cl transport mod
Clc1cccc(OCCN2CCNCC2)c1	7	-10	nt	100*	-1.1	-2.1
CCOC(=O)CN(C(=O)CSc1nnc(C)n1-c1ccccc1)c1ccccc1	-19	-10	nt	-5	nt	nt
COC(=O)c1ccc(/C=N/NC(=O)CC(=O)NCC(C)C)cc1	nt	10	nt	-2	1.5	1.3
O=C1CC(C(=O)O)S/C(=N\NC(=O)c2ccc(F)cc2)N1 (stereo not given)	0	-10	nt	73*	0.29	0.073
CCOc1ccc(N2C(=O)C3CCCN3C2=O)cc1 (stereo not given)	nt	9	nt	-7	-0.84	nt
CC(Oc1ccc(NC(=O)c2ccco2)cc1)C(=O)N1c2ccccc2CC1C (stereo not given)	nt	-1	0.26	58*	2.4	-1.3
CC#C[C@]1(O)CC[C@H]2[C@@H]3CCC4=CC(=O)CCC4=C3[C@@H](c3ccc(N(C)C)cc3)C[C@@]21C	-5	87*	nt	36	nt	-0.13
Cc1nnc(SCC(=O)c2ccc(Br)cc2)s1	79*	-7	0.13	-5	0.34	-0.11
CCOC(=O)c1c(C)[nH]c(C)c1C(=O)COC(=O)c1cccc(S(=O)(=O)NC)c1	nt	-12	0.1	80*	-0.4	-0.97
O=C(CSc1nnc(NC(=O)C2CCCCC2)s1)NCc1ccco1	-83	-15	1	-6	-0.57	-0.11
COc1ccccc1CN1C(=O)CCC1(C)C(=O)NC1CCCCCC1 (stereo not given)	-70	14	nt	-5	-1.3	-0.36
C/C(N)=C(/C#N)C(=O)CSc1nnc(Nc2cccc(C)c2C)s1	nt	8	nt	5	-1.3	-2.4
O=C(c1ccco1)N1CCN(C(=O)C(Sc2ccccc2)c2ccccc2)CC1 (stereo not given)	6	-2	nt	59*	0.73	nt
CCOc1cccc(Oc2ncccc2C(=O)/C(C#N)=C/N(C)C)c1	-14	95*	nt	-2	0.44	nt
COc1ccc(NC(=O)NCCN2CCN(c3cccc(Cl)c3)CC2)cc1	-30	14	nt	85*	nt	0.23
CC(=O)Nc1c(C(=O)c2ccccc2)oc2ccccc12	71*	-3	-0.37	1	0.37	nt
CCOC(=O)N1CCN(C(=O)C(CC)c2ccccc2)CC1 (stereo not given)	6	-11	0.67	0	0.43	0.57
C=CCNC(=O)c1ccccc1NC(=O)c1ccc(Cl)c(S(=O)(=O)Nc2ccccc2)c1	nt	-10	nt	58*	-0.1	nt
CCCCNc1oc(-c2ccc(OC)cc2)nc1S(=O)(=O)c1ccccc1	-71	nt	nt	2	0.67	0.1
Cc1ccc(NC(=O)C(c2ccccc2)C2CCCC2)cc1 (stereo not given)	-14	21	nt	26	nt	-0.33
CC1CCCCN1c1nnc(NC(=O)c2cc(-c3ccc(Br)cc3)on2)s1 (stereo not given)	nt	68*	nt	19	-0.7	2.4
Cn1c(-c2ccccc2)cnc1NCc1cc2c(cc1[N+](=O)[O-])OCO2	nt	-14	nt	87*	-0.19	0.33
CCn1c(O)c(/C=N/N=C2CCCC2)c2ccc(C3=NNC(=O)CC3)cc21	nt	7	0.52	-2	-0.53	nt
CCc1ccc(OCC(=O)N/N=C/c2cc([N+](=O)[O-])ccc2N2CCOCC2)cc1	-57	30	nt	78*	-0.22	-0.63
CCN1CCCC1CN(Cc1cc2c(C)cc(C)cc2[nH]c1=O)C(=O)NC1CCCCC1 (stereo not given)	-50	11	0.27	59*	nt	nt
SMILES	INS promoter inh	WT yeast gro inh	ROMK mod	L major viab	Ins promoter up	Cl transport mod
O=C(NCCCN1CCOCC1)c1c(O)c2cc(Br)cc(Br)c2[nH]c1=O	-198	nt	-3.3*	2	1	0.026
CCOC(=O)c1ccc(S(=O)(=O)n2c(CN3CCCCC3)nc3ccccc32)cc1	48	18	nt	52*	-0.98	-0.054
Nc1c(C(=O)O)cnn1-c1ccc([N+](=O)[O-])cc1	nt	nt	-0.59	nt	0.11	-1.2
OC(CNC1CCCC1)COc1c(F)cc(Br)cc1F (stereo not given)	7	-4	-1.7	93*	-0.72	nt
CCCCCC(=O)Nc1nc(C)c(-c2csc(Nc3ccccc3OC)n2)s1	-56	49	nt	73*	-1.9	-0.67
COC(=O)c1cn(Nc2ncc(C(F)(F)F)cc2Cl)c(=O)c2ccccc12	44	12	-1.2	1	1	-0.32
COc1ccc(-c2oc3c(OC)c(OC)c(OC)c(O)c3c(=O)c2OC)cc1OC	nt	-2	nt	-4	-0.25	0.75
Cc1nn(-c2ccccc2)c(OC(=O)c2cccs2)c1S(=O)(=O)c1ccccc1	-62	0	0.048	-9	-0.63	nt
Cc1cccc(N(CC(=O)N2CCN(c3ccccc3F)CC2)S(C)(=O)=O)c1	-27	-8	0.39	-2	nt	-0.85
Cc1ccc(-n2c(SCC(=O)Nc3cccc(C)c3)nc3c(oc4ccccc43)c2=O)cc1	16	26	nt	1	-0.52	-0.0093
CNC(=S)N/N=C/c1cn(Cc2c(F)cccc2Cl)c2ccccc12	31	62*	-0.55	28	-0.88	1
CCn1c(Cn2nnc(-c3ccccc3)n2)nnc1SCC(=O)N1CCOCC1	53	4	0.4	-5	0.19	-0.81
O=C(COC(=O)Cc1cccc(C(F)(F)F)c1)Nc1ccc2c(c1)OCCO2	5	-1	0.1	65*	-0.46	-0.29
CN(C)S(=O)(=O)c1ccc(C(=O)NCC(=O)N/N=C/c2cccs2)cc1	-50	-9	0.43	39	0.65	0.84
Cc1cccc2c(N=Nc3ccc(S(=O)(=O)Nc4cccc(Cl)c4)cc3[N+](=O)[O-])c(O)[nH]c12	nt	18	1.3	41	-0.7	-0.5
COc1cc(OC)cc(C(=O)NC(=S)NCc2ccco2)c1	7	7	nt	-6	0.75	nt
O=C(CCn1c2c(c3ccccc31)CCCC2)NNC(=O)c1ccccc1Cl	nt	13	nt	-2	-0.84	0.88
COc1ccc(OC)c(Nc2nc(-c3sc(NC(=O)C(C)(C)C)nc3C)cs2)c1	7	-1	nt	93*	-2.4	0.72
Cc1ccc2cc(C(c3nnnn3CC3CCCO3)N3CCCC4(CCCCC4)C3)c(=O)[nH]c2c1 (stereo not given)	8	nt	0.15	33	nt	-2.4
Cc1ccc(-c2noc(CSc3nnc(Cc4ccccc4)n3-c3cccc(C)c3)n2)cc1	10	1	-0.44	80*	-1	-0.33
O=C(O)c1cccc(N/N=C/c2cc(Br)cc(Br)c2O)c1	-31	-18	-0.0062	-18	0.37	-3.3
Cc1[nH]nc2c1C(c1ccsc1)C(C#N)=C(N)O2 (stereo not given)	5	-3	-0.91	57*	0.74	0.089
CCN(CC)CCCNc1nc2cc(OC)c(OC)cc2c2nc(-c3cccnc3)nn12	25	-2	0.15	101*	-3.4	-0.52

Source: PubChem (several laboratories)
